# Test results: PubChem BioAssay AID463173 (ICCB-Longwood Screening Facility, Harvard Medical School, 2010)
# About 4,300 (8.3%) of roughly 52,000 compounds were called active. Cut-off read from the data, not from the text of the source: active = survival mostly below about 52% (no sharp cut-off); inactive = mostly above about 56%. The list comes from a sample in which actives are over-represented; it also holds similar structures and randomly drawn compounds.
# Tested on: DeltatarO mutant
# Assay: growth inhibition of S. aureus wild type versus tarO mutant, primary screen, teichoic acid synthesis inhibitors, RN4220, OD600 (AID 463173)
# Conditions: OD600, 18 h, hits give low values, screened at 18.75 µg/mL (by protocol)
row,SMILES,survival
1,CCCCNc1nc2c(c(=O)n(C)c(=O)n2C)n1CC(O)COc1ccccc1C (configuration not stated),42% (active)
2,Cc1cccc(C(=O)Nc2cccc(OCc3cc(=O)n4cccc(C)c4n3)c2)c1,92% (inactive)
3,CCc1ccccc1NC(=O)CN1CCCN(Cc2cc(C)ccc2C)S1(=O)=O,94% (inactive)
4,CCc1ccc(NC(=O)C(NS(=O)(=O)c2cccs2)C(C)C)cc1 (configuration not stated),55% (active)
5,CCc1ccccc1NC(=O)CCCN1C(=O)CCn2nc(-c3cn(C)c4ccccc34)cc21,130% (inactive)
6,CCC1=Nc2cc(C(=O)NC3CCCC3)ccc2Sc2ccc(Br)cc21,44% (active)
7,CCC(C)Sc1oc(-c2ccco2)nc1S(=O)(=O)c1ccc(C)cc1 (configuration not stated),18% (active)
8,CCSc1nnc2c(n1)OC(c1ccc(OC)cc1OC)N(C(C)=O)c1ccccc1-2 (configuration not stated),58% (active)
9,Cc1ccc(-c2cc3c(n2-c2ccccc2F)CC(C)(C)CC3=O)cc1,101% (inactive)
10,COc1ccc(OC)c(CNC(=O)CCn2c(=O)c3cccn3c3ccc(F)cc32)c1,58% (inactive)
11,CCCN1C(=O)c2ccccc2NC1c1cc(OC)c(OC)c(OC)c1 (configuration not stated),96% (inactive)
12,N#Cc1c(C(F)(F)F)cc(-c2ccc(F)cc2)nc1SCC(=O)Nc1ccccc1,72% (inactive)
13,CCOc1ccc(C2=NC(c3cccs3)=Nc3ccc(CC)cc3N2)cc1OCC,77% (inactive)
14,CC(=O)N1CCCc2cc(S(=O)(=O)N3CCCC(C(=O)NCc4ccccc4Cl)C3)ccc21 (configuration not stated),95% (inactive)
15,CCCCCNC(=O)CCCCCn1c(=O)[nH]c2ccsc2c1=O,81% (inactive)
16,CC1=Nc2cc(C(=O)NC3CCCC3)ccc2Sc2ccc(C)cc21,59% (inactive)
17,O=[N+]([O-])c1ccc(C(c2sc3nc(-c4ccco4)nn3c2O)N2CCN(c3cccc(Cl)c3)CC2)cc1 (configuration not stated),47% (active)
18,COc1ccc(-c2noc(-c3ccc(NCc4ccccc4OC)c([N+](=O)[O-])c3)n2)cc1,57% (inactive)
19,Cc1ccc(C)c(N2CCN(C(c3ccccc3)c3nnc(-c4ccccc4)o3)CC2)c1 (configuration not stated),-5% (active)
20,CCOC(=O)c1cc2c(=O)n3ccccc3nc2n(CC2CCCO2)c1=NC(=O)c1ccccc1F (configuration not stated),44% (active)
21,Cc1ccc(NC(=O)/C=C/c2ccccc2Cl)cc1Cl,67% (inactive)

row,SMILES,survival
1,COc1ccc(-c2nc3ccccc3o2)cc1NC(=O)c1cccnc1,45% (active)
2,O=C(NCc1cccs1)c1ccc2c(c1)sc1nc(-c3ccc(F)cc3)cn12,71% (inactive)
3,Cc1ccc(C2=CC(c3ccccc3F)n3c(nc4ccccc43)N2)cc1C (configuration not stated),70% (inactive)
4,COC(=O)c1cc2oc(C)cc2n1Cc1ccc(Cl)cc1,73% (inactive)
5,Cc1cccc(C)c1NC(=O)c1cc2sccc2n1Cc1ccc(F)cc1,96% (inactive)
6,CC(Sc1nccn1C)C(=O)Nc1ccccc1C#N (configuration not stated),85% (inactive)
7,O=C(NC1CCCCC1)/C(=N\O)c1ccccn1,97% (inactive)
8,CN1CCN(CCC(=O)Nc2ccc(Cl)cc2)CC1,61% (inactive)
9,Cc1ccc(CNc2ncnc3c2cnn3-c2ccc(C)cc2C)cc1,77% (inactive)
10,CCOC(=O)COc1ccc([N+](=O)[O-])cc1-c1ccnc2cc(-c3ccc(C)cc3)nn12,76% (inactive)
11,Cc1ccc(F)cc1NC(=O)CCSc1nc(-c2ccco2)cc(C(F)(F)F)n1,48% (inactive)
12,CCc1ccc2oc(C(=O)N(Cc3ccc(N(C)C)cc3)Cc3ccco3)c(C)c2c1,71% (inactive)
13,CCn1c(=O)n(CC)c2cc(N3CCCCC3)c(NC(=O)Nc3ccccc3C(F)(F)F)cc21,101% (inactive)
14,Cc1cccc(N2CCN(C(=O)C3CCCN(C(=O)c4cc5sccc5n4C)C3)CC2)c1C (configuration not stated),53% (active)
15,O=C(CN1C(=O)COc2ccc(S(=O)(=O)N3CCCCCC3)cc21)N1CCN(c2ccc(F)cc2)CC1,67% (inactive)
16,COc1cccc(NC(=O)Nc2ccc3c(c2)N(C)C(=O)c2ccccc2S3)c1,51% (inactive)
17,Cc1cccc(/C=C(\C#N)c2nc3ccccc3c(=O)[nH]2)c1,91% (inactive)
18,O=C(CSc1nccn1C1CCCC1)Nc1ccc(C(F)(F)F)cc1,101% (inactive)
19,COCCCNC(=O)CCC(=O)N1Cc2ccccc2Oc2ncccc21,84% (inactive)
20,Cc1ccc(C)c(N2CCN(c3nc4ccc(C(=O)c5ccccc5)cc4n4cnnc34)CC2)c1,79% (inactive)
21,Cc1ccc(OCc2n[nH]c(=S)n2C2CCCCC2)cc1,99% (inactive)

row,SMILES,survival
1,CC(C)NS(=O)(=O)c1ccc(OCC(=O)N2CCN(c3cccc(Cl)c3)CC2)cc1,95% (inactive)
2,COc1cc(NC(=O)Cn2c(=O)n(C(C)C)c(=O)c3oc4ccccc4c32)cc(OC)c1,47% (active)
3,O=C(Nc1sc2c(c1C(=O)NCc1ccccc1)CCCC2)c1cc(=O)c2cc(Cl)ccc2o1,49% (inactive)
4,CC1=NN(C(=O)c2ccccc2)C(C)(O)C1(C)C (configuration not stated),98% (inactive)
5,Cc1c(C(=O)N2CCCC2)oc2c1-c1nn(CC(=O)NCc3cccc(Br)c3)cc1CC2,75% (inactive)
6,Cc1ccc(-c2ccc(=O)n(CC(=O)NCCc3ccccc3)n2)cc1,57% (inactive)
7,O=C(CC1CCCCC1)Nc1ccccn1,73% (inactive)
8,Cc1ccc2[nH]c(=O)c(CN(Cc3nnnn3CCc3ccccc3)C3CCCC3)cc2c1,91% (inactive)
9,Cc1ccc(-n2nc(CO)c(C(=O)NCc3cccnc3)n2)cc1,90% (inactive)
10,CC1=C(c2ccc(C)cc2)S(=O)(=O)NC1=NCCCN1CCN(c2ccc(F)cc2)CC1,69% (inactive)
11,CC(C)NC(=O)c1ccc2c(c1)nnn2C,78% (inactive)
12,Oc1c(C(c2ccccc2)N2CCOCC2)sc2nc(-c3ccco3)nn12 (configuration not stated),69% (inactive)
13,COC(=O)c1sccc1S(=O)(=O)N(CC(=O)Nc1cccc(C)c1C)c1ccc(C)c(C)c1,89% (inactive)
14,CCc1ccc(-n2c(CCC(=O)O)ccc2-c2cccs2)cc1,52% (inactive)
15,COc1ccc(CNC(=O)c2cc3c(-c4ccccc4F)nn(C)c3s2)c(OC)c1,101% (inactive)
16,COc1ccc(CC(=O)Nc2nc3c(s2)CCCC3)cc1,95% (inactive)
17,CCN1c2ccccc2-c2nc(SCC(=O)NCc3ccc(Cl)cc3)ncc2S1(=O)=O,46% (active)
18,CCOC(=O)c1ccc(-n2c(-c3ccc(C)cc3)c(C)n3c4c(=O)n(C)c(=O)n(C)c4nc23)cc1,75% (inactive)
19,CCOc1ccc(OCC)c(NC(=O)c2cnc(SC)nc2-c2ccccc2)c1,32% (active)
20,CCc1ccc(NC(=O)C(=O)NCCc2csc(-c3ccc(C(F)(F)F)cc3)n2)cc1,99% (inactive)
